These results are taken from PubChem BioAssay (Tox21).

A number with no mark means an inactive call. Results filed as inconclusive are left out. Active and inactive are the calls of the source. Unless noted, calls follow the shape of the dose curve; as a rule, active = well fitted curve in the direction sought with a large enough effect in the repeat runs; inconclusive = weak or mixed curves; inactive = no such curve, though single readings can be large; an effect the other way counts as inactive or inconclusive.

The nature of test [1]: qHTS assay to identify small molecule antagonists of the glucocorticoid receptor (GR) signaling pathway - cell viability counter screen (AID 720693). Also: nearly all actives have a fitted effect of over 55% in size. In general terms: In qHTS, concentration-response curves come from the screen itself.
The nature of test [2]: qHTS assay to identify small molecule antagonists of the androgen receptor (AR) signaling pathway - cell viability counter screen (AID 743033; also: nearly all actives have a fitted effect of over 45% in size).
Test [3] is described as follows: qHTS assay to identify small molecule antagonists of the androgen receptor (AR) signaling pathway using the MDA cell line - cell viability counter screen (AID 743041; also: nearly all actives have a fitted effect of over 45% in size). The method in brief: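 Compound exposure lasted 16 h at 37C in MDA-kb2 AR-luc cells stimulated with R1881. Protease-based CellTiter-Fluor reagent was applied for the final 30 min and fluorescence measured.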

A short description of test [4]: qHTS assay for identifying genotoxic compounds that show differential cytotoxicity against isogenic chicken DT40 cell lines with known DNA damage response pathways - wild type cell line (AID 743012). Also: nearly all actives have a fitted effect of over 60% in size. The essentials: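 300 wt DT40 cells/well; cpd (DMSO) pintool-transferred after ~0.5 h at 37 C/5% CO2; 40 h incubation; CellTiter-Glo added, 30 min RT; luminescence read.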

Test [5] is described as follows: qHTS assay for identifying genotoxic compounds that show differential cytotoxicity against isogenic chicken DT40 cell lines with known DNA damage response pathways - Rad54/Ku70 mutant cell line (AID 743015). Also: nearly all actives have a fitted effect of over 60% in size. Also: potency is read from the fitted curve at half-maximal effect.
Test [6] in a line: qHTS assay for identifying genotoxic compounds that show differential cytotoxicity against isogenic chicken DT40 cell lines with known DNA damage response pathways - Rev3 mutant cell line (AID 743014). Also: nearly all actives have a fitted effect of over 55% in size. Also: potency is read from the fitted curve at half-maximal effect.
For test [7], the target named is Androgen receptor (Homo sapiens) (UniProt P10275). The test is described as follows: qHTS assay to identify small molecule antagonists of the androgen receptor (AR) signaling pathway (AID 743035; active = well fitted inhibition curve with a large enough effect in the signal ratio in the repeat runs, not every such curve was filed as active; the % refers to the signal ratio). The method in brief:
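In this cell-based reporter screen, compounds were tested in concentration series against R1881-activated HEK293 cells expressing beta-lactamase under UAS control; after 16 h at 37C, FRET substrate was added and fluorescence read 2 h later.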

For test [8] the target is unchanged. The test can be described thus: qHTS assay to identify small molecule agonists of the androgen receptor (AR) signaling pathway using the MDA cell line (AID 743040; also: nearly all actives have a fitted effect of over 20% in size). The essentials:
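Testing was done with the MDA-kb2 AR-luc line, a human breast carcinoma stably transfected with MMTV-luciferase containing AR and GR response elements. Cells were exposed 16 h at 37C before ONE-Glo luminescence detection.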

Test [9] has the same target. The test can be described thus: qHTS assay to identify small molecule antagonists of the androgen receptor (AR) signaling pathway using the MDA cell line (AID 743042; also: nearly all actives have a fitted effect of over 55% in size). The essentials:
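MDA-kb2 breast carcinoma cells carrying MMTV-luciferase (AR/GR responsive) were co-treated with compounds and the agonist R1881 for 16 h at 37C. Inhibition read as ONE-Glo luminescence; CellTiter-Fluor fluorescence measured in parallel for cytotoxicity.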

The target is the same in test [10]. The test can be described thus: qHTS assay to identify small molecule agonists of the androgen receptor (AR) signaling pathway (AID 743036; active = well fitted activation curve with a large enough effect in the signal ratio in the repeat runs, with a control signal flat, not every such curve was filed as active; the % refers to the signal ratio). The method in brief: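 Screening used 2,000 AR-bla HEK293 cells per well, treated 16 h at 37C with test compounds in DMSO alongside positive and DMSO-only controls; beta-lactamase activity was then read by LiveBLAzer B/G FRET fluorescence after 2 h at room temperature.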
% is scaled to controls: 0 for no effect and ±100 for the full control effect.

Sequence of Androgen receptor (Homo sapiens) (P10275 whole entry, looked up): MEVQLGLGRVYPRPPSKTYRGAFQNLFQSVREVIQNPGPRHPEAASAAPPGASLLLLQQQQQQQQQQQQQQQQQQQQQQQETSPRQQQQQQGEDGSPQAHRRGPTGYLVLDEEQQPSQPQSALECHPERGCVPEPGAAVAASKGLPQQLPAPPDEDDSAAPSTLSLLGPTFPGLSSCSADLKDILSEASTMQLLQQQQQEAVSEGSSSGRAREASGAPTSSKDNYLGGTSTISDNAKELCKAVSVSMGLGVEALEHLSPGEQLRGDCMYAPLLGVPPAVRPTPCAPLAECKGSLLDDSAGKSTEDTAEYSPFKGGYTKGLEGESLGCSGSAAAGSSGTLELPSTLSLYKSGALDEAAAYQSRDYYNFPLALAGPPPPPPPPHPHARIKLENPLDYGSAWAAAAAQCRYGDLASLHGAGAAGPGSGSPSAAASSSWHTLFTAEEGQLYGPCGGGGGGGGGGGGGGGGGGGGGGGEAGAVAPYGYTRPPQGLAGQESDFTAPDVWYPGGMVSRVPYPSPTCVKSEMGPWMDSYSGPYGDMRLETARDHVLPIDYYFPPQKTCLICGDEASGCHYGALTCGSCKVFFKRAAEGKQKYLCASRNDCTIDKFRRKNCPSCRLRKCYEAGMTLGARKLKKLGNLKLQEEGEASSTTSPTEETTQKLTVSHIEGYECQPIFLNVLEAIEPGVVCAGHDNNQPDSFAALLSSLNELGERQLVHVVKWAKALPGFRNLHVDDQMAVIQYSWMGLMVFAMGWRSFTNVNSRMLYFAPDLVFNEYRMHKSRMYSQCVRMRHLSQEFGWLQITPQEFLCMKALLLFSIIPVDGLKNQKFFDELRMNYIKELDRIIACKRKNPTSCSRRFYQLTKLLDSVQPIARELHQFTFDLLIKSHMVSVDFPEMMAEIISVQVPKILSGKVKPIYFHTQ

As for `Nc1ccn(C2CO[C@H](CO)O2)c(=O)n1` (stereo partly drawn), the call in test [1] and in test [2] was inactive. In addition, the Potency entry in [3] is “inactive”.

In the case of `CCCCCCCCC=O`, the Potency result in [4] and in [5] was “inactive” throughout. Moreover, the compound was called inactive in [2].

Take `c1ccc2cnncc2c1`: the outcome in [1] and in test [2] was inactive. The Potency entry in test [6], in test [5] and in test [3] was “inactive” in each case.

In the case of `C=C(C)C(=O)NCCCN(C)C`, the compound was classed as inactive in [1] and in test [2]. Also, the Potency result in test [6] and in test [3] was “inactive” in each case.

With `C=C(C)C(=O)NCCC[N+](C)(C)C`, in test [1], the outcome was inactive. Besides, the Potency entry in test [6], in test [5] and in test [3] was “inactive” in each case.

For `CC(=O)CCc1ccc(O)cc1`, the compound was called inactive in [1] and in test [2]. The Potency result in [6], in [5] and in [3] was “inactive” throughout.

Consider `N[C@@H](CS)C(=O)O`, for which the Potency result in test [4], in [6], in [5] and in test [3] was “inactive” each time.

Take `NC(=O)c1ncn([C@@H]2O[C@H](CO)[C@@H](O)[C@H]2O)c1N`: the compound was classed as inactive in test [1] and in test [2]. The Potency result in test [5] and in test [3] was “inactive” throughout.

As for `Cn1ccc2cc3c(cc21)CCN3C(=O)Nc1cccnc1`, the compound was called inactive in test [1] and in test [2]. Further, the results for the Potency in test [6] and in test [5] were 13.3 µM (active) and 26.6 µM (active), respectively. The Potency entry in test [3] is “inactive”.

As for `c1ccc(CCCc2ccccn2)cc1`, the Potency result in test [4], in test [6], in [5] and in [3] was “inactive” each time. Moreover, in test [2], the call was inactive.

Take `O=Cc1ccccc1[N+](=O)[O-]`: the compound was classed as inactive in [1] and in test [2]. For the same compound, the Potency entry in test [3] was “inactive”.

As to `CC(C)CCOC(=O)CC(C)C`, the outcome in test [1] and in test [2] was inactive. The Potency result in [6] and in [3] was “inactive” in each case.

Consider `CCCCCCCCN(C)CCCCCCCC`, for which the compound was classed as inactive in [1], in [2] and in [9]. Moreover, the Potency result in test [7], in test [8] and in [3] was “inactive” each time.

With `C1C2OC2C2C1C1CC2C2OC12` (stereo not drawn), the Potency result in [4] and in test [3] was “inactive” each time. Moreover, the compound was classed as inactive in test [2].

Consider `FC(F)(F)C(F)(F)C(F)(F)C(F)(F)C(F)(F)C(F)(F)C(F)(F)C(F)(F)C(F)(F)C(F)(F)F`, for which the viability change, negative = cytotoxic in test [1] was -1.03% [at 7.04 µM]; in test [3] it was 6.81% [at 8.47 µM]. The activity, negative = cytotoxicity in test [6] is -1.46% [at 8.53 µM]. Moreover, the activity change, negative = cytotoxicity in test [5] was 4.69% [at 8.55 µM].

Consider `Cc1ccccc1Br`, for which the Potency result in [4], in test [6], in [5] and in test [3] was “inactive” in each case.

Take `C#CC(O)CCCCC` (stereo not drawn): the compound was called inactive in test [1] and in [2]. The Potency result in test [6], in test [5] and in test [3] was “inactive” each time.

As for `CCC(=O)/C=C/c1ccc(OC)cc1`, the call in test [1] and in test [2] was inactive. Also, the Potency in test [5] was 54.5 µM (active). The Potency entry in test [3] is “inactive”.

As to `OCCN1C[C@H](O)[C@@H](O)[C@H](O)[C@H]1CO`, the Potency entry in [4], in test [6], in test [5], in [7], in test [8] and in [3] was “inactive” each time. Besides, the compound was called inactive in test [2], in [10] and in test [9].

As to `NC1CCN(c2cccc(Cl)n2)CC1`, the compound was classed as inactive in test [2], in test [10] and in test [9]. Moreover, the Potency result in test [7], in [8] and in test [3] was “inactive” throughout.

As to `CCOC(=O)Cn1c(=O)sc2cccc(Cl)c21`, the result in test [1] and in test [2] was inactive. In addition, the Potency entry in test [5] and in test [3] was “inactive” in each case.

Take `CCN1CCCC(OC(=O)C(c2ccccc2)c2ccccc2)C1` (stereo not drawn): the compound was called inactive in test [1] and in test [2]. The Potency entry in [3] was “inactive”.

Consider `CCCCCCOC(=O)c1ccccc1O`, for which the compound was classed as inactive in test [1], in [2] and in test [9]. Also, the Potency in test [6] was 27.3 µM (active). The Potency result in test [5], in [7], in test [8] and in test [3] was “inactive” throughout.

Turning to `CC(C)COC(=O)C(C)C`, the compound was called inactive in test [1] and in [2]. Besides, the Potency entry in test [6], in [5] and in test [3] was “inactive” each time.

For `Oc1ccc2c(c1)OC[C@@H](N1CCC(O)(c3ccc(F)cc3)CC1)[C@H]2O`, the compound was called inactive in test [1] and in test [2]. For the same compound, the Potency result in test [3] was “inactive”.
